Results from PubChem BioAssay AID1259313 (Sanford-Burnham Center for Chemical Genomics, 2017).
Out of some 340,000 compounds screened, about 8,500 (2.5%) were called active.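 The calls were made as follows: active = melting temperature shift of at least 10% of the positive control shift, at one fixed dose; inactive = the rest.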 Only a selection was taken, and actives are over-represented in it overall.

System: Glutamate receptor ionotropic, NMDA 3A (GRIN3A) ligand-binding domain
Experiment: NR3A LBD thermal stabilization by compounds – biophysical, differential scanning fluorimetry, uHTS, primary screen (AID 1259313)
Conditions: at 25 µM, hits give high values, 0% = protein alone, 100% = glycine-bound protein

Tm shift relative to glycine control, inactive:
COc1ccc2oc(C(=O)NCc3ccco3)c(C)c2c1 0.95%
O=C(COc1ccc2ccccc2c1)N1CCN(C(=O)c2cccs2)CC1 0.47%
Cc1cccc(CC(=O)N2CCN=C2SCc2ccc([N+](=O)[O-])cc2)c1 -0.64%
Cc1ccc(C(=O)NCC(=O)OCC(=O)Nc2cccc(S(=O)(=O)N3CCCC3)c2)cc1C -2.16%
CSc1ccc(/C=N\NC(=O)CC(=O)NC(C)C)cc1 -7.31%
O=C(OCC(=O)N1CCc2ccccc21)c1ccc([N+](=O)[O-])cc1 1%
COc1ccc(C(CNC(=O)c2cccc(NS(=O)(=O)c3ccc(C)c(F)c3)c2)N2CCCC2)cc1 (stereo not drawn) -1.75%
S=c1[nH]nc(-c2cccs2)n1/N=C/c1cccs1 0.68%
Cc1c(C=O)c2ccccc2n1CCOc1ccccc1 -1.12%
Cc1ccc(-n2nc3cc(C)c(NC(=O)c4cccnc4)cc3n2)cc1 -2.09%
CC(C)CN1CCNC(=O)C1CC(=O)N(C)CC1CCOCC1 (stereo not drawn) 0.85%
S=c1[nH]c2ccccc2c2ccccc12 -5.09%
Cc1cccc(NC(=O)c2ccc3ccccc3n2)n1 -0.88%
COCC(=O)Nc1ccc(Br)cc1 -2.19%
O=C(CSc1ccccc1)Nc1nnc(/C=C/c2ccccc2)s1 -4.65%
C/C(=C/C(=O)N1CCN(C)CC1)C(=O)O -0.35%
Cc1ccc(NC(=O)COc2ccc(-n3ccnc3)cc2)cc1Cl -10.8%
Cc1ccc(C)c(N2CCN(C(=O)CCCCCn3c(=S)[nH]c4ccc(N5CCOCC5)cc4c3=O)CC2)c1 -2.75%
Cc1nn(-c2ccccc2)c2[nH]c(C(F)(F)F)cc(=O)c12 -11.2%
COc1ccc(C(=O)CC(=O)C(=O)Nc2cc([N+](=O)[O-])ccc2OC)cc1 2.73%
N#Cc1cccc(CSc2nnc(CCCO)n2-c2ccccc2)c1 -2.26%
Cc1ccc(N2C(=O)S/C(=C/c3cn(C)c4ccccc34)C2=O)cc1 1.52%
CN(c1ccccc1)S(=O)(=O)c1ccc(C(=O)NCCc2ccccc2)cc1 -0.95%
Cc1ccc(S(=O)(=O)N2CC(O)C[C@H]2C(=O)OCC(=O)Nc2ccc(N3CCOCC3)cc2)cc1C (stereo partly drawn) 1.27%
Cc1ccc(S(=O)(=O)c2ccc(Cl)cc2)cc1S(=O)(=O)NC(C(=O)O)C(C)C (stereo not drawn) -2.2%
CS(=O)(=O)Nc1cccc(-c2cn3ccccc3n2)c1 -0.95%
COc1ccc(NC(=S)Nc2ccc(S(N)(=O)=O)cc2)c(C)c1 -1.86%
Cc1cc(NC(C)C)n2c(nc3ccccc32)c1C#N 0.92%
Cc1ccc(C)c(C(=O)N2CCC(n3nccc3NC(=O)C3CC3)CC2)c1 0.44%
COc1ccc(C2=Nn3c(nnc3-c3ccccc3OC)SC2)cc1OC1CCCC1 -1.54%
CCOC(=O)N1CCN(CC(=O)c2ccc3c(c2)CCN3)CC1 -1.56%
Cc1ccc(Nc2nc(N)nc(CN3CCN(Cc4ccccc4)CC3)n2)cc1Cl -0.21%
CCCC(=O)NC(=S)Nc1ccc(CN2CCOCC2)cc1 1.2%
O=C(CSc1nnc(-c2ccncc2)o1)Nc1cccc(Cl)c1 -2.14%
Cc1cccc(C(=O)Nc2ccc(CC(=O)O)cc2)c1 -4.02%
c1cnc(N2CCN(c3ccc4ccccc4n3)CC2)nc1 -1.6%
Cc1ccc(CC2C(=O)N(c3ccc(F)cc3)C(=O)C2C)cc1 (stereo not drawn) 1.55%
O=C(CCS(=O)(=O)c1ccc(Br)cc1)NCCc1ccc(Cl)cc1 0.18%
COc1cc(C2c3cc4c(cc3C(O)C3COC(=O)C23)OCO4)cc(OC)c1OC (stereo not drawn) 0.33%
O=C(NN1C(=O)C2C3C=CC(O3)C2C1=O)c1ccncc1 (stereo not drawn) 2.17%
COc1ccc(CNC(=O)CNC(=O)c2sc3ccccc3c2Cl)cc1OC 1.07%
CCOc1ccc(N=C2SC(C(=O)O)CC(=O)N2C)cc1 (stereo not drawn) 1.77%
CCOC(=O)N1CCN(S(=O)(=O)c2ccc(C(=O)Nc3ccc(F)cc3F)cc2)CC1 -2.71%
N#Cc1c(N)sc2c1CCN(C(=O)OCc1ccccc1)C2 -2.92%
CCN(c1ccccc1)S(=O)(=O)c1ccc(OCC(=O)N2CCCC2)cc1 -0.92%
CNC(=O)c1sc(NCc2ccccc2OC)nc1C 0.18%
CC(C)N(c1ccccc1)c1ncnc(NCCC(=O)O)c1[N+](=O)[O-] -4.26%
CCn1c(SCc2ccccc2)nc2cc(OC)c(OC)cc2c1=O -6.11%
CCN(c1ccccc1)S(=O)(=O)c1cccc(C(=O)NCc2ccccc2CN2CCOCC2)c1 2.34%
O=C(Nc1ccc(Br)cc1)c1cccc(NC(=O)C2C3CC4OC(=O)C2C4C3)c1 (stereo not drawn) -8.89%
CCOC(=O)c1c(-c2cccc(C)c2)csc1NC(=O)c1c(-c2ccccc2)noc1C -0.48%
O=C(NCCCN1CCOCC1)c1cnn2c(-c3ccccc3)cc(-c3ccccc3)nc12 -3.89%
NC(=O)COc1ccc(C23CC4CC(CC(C4)C2)C3)cc1 1.05%
CN(NC(=O)c1ccccc1F)c1nc(C(F)(F)F)nc2ccccc12 0.16%
O=C(CN1CCN(S(=O)(=O)c2ccc3ccccc3c2)CC1)NC(=O)NC1CCCCC1 -9.92%
Cc1nnc(NC2=NCCCCC2)o1 -2%
CCOC(=O)NC(=O)CSc1nnc(SCCC(=O)O)s1 -2.83%
Cc1ccc(C)c(S(=O)(=O)N2CCN(CC(=O)Nc3ccc([N+](=O)[O-])cc3)CC2)c1 -7.08%
O=C(Nc1ccnn1C1CCN(C/C=C/c2ccc(F)cc2)CC1)C1CCCC1 -2.33%
CCOc1cc(-c2noc(CCCC(=O)NC3CCCCC3)n2)ccc1OC -2.03%
O=C(COC(=O)c1ccccc1)Nc1ccccc1Sc1ccccc1 5.64%
Cc1cc(C)cc(NC(=O)C(c2ccccc2)N2CCN(CC(=O)N3CCCC3)CC2)c1 (stereo not drawn) -1.19%
COCC(C)n1c(SCC(=O)NC2CCCCC2C)nc2ccccc2c1=O (stereo not drawn) -0.26%
C[C@@H]1NC(=O)c2cc([N+](=O)[O-])cc(F)c2NCCC[C@@H](C(N)=O)NC(=O)[C@H](CC(N)=O)NC1=O 1.79%
O=C(OC1CCCCC1=O)c1cccc(S(=O)(=O)NCc2ccccc2)c1 (stereo not drawn) -0.25%
COc1ccc(C(=O)C2CCCN(Cc3cccn3-c3ccccn3)C2)c(C)c1 (stereo not drawn) 0%
CCc1ccc(NC(=O)N2CCc3ccccc3C2)cc1 -0.69%
COc1ccc(S(=O)(=O)Nc2ccccc2C(=O)N2CCCC2)cc1C 2.36%
O=P(O)(CP(=O)(c1ccccc1)c1ccccc1)c1ccccc1O -4.72%
COc1cc(NC(=O)c2cc([N+](=O)[O-])ccc2Br)ccc1NC(=O)c1ccco1 -2.17%
O=C(N/N=C/c1cccc(OCc2ccccc2)c1)c1ccc(Br)o1 -4.34%
O=C(NCc1csc(-c2cccs2)n1)C1CC1 0.25%
O=C(NCc1cccs1)c1ccc(CS(=O)Cc2ccccc2Cl)o1 (stereo not drawn) 0.47%

Tm shift relative to glycine control, active:
CCCCNS(=O)(=O)c1ccc2nc(SCC(=O)Nc3cc(C)cc(C)c3)[nH]c2c1 23.7%
COC(=O)c1c(-c2ccsc2)oc2ccc(-c3cc(OC)c(OC)c(OC)c3)cc12 14.2%
CC(C)S(=O)(=O)c1csc(NC(=O)Nc2ccc(Cl)cc2)c1Cl 24.3%
O=[N+]([O-])c1ccc(C=NN=Cc2ccc([N+](=O)[O-])cc2)cc1 12.6%
O=C(Cn1cc(/C=N/NC(=O)c2cccc(C(F)(F)F)c2)c2ccccc21)Nc1ccc(F)cc1 15.8%
O=C(Nc1ccc(Cl)cc1)Nc1nnc(/C=C/c2ccccc2)s1 10.2%
CCOC(=O)CNc1nc(Cl)nc(Nc2ccc(OC)cc2OC)n1 13.1%
Oc1ccc(/C=N/Nc2ccc(C(F)(F)F)cn2)cc1O 21.1%
CCOc1ccc2nc(Nc3nc4ccc(NC(C)=O)cc4s3)sc2c1 25.2%
Cc1cc([N+](=O)[O-])ccc1NC1CCCC1 12.8%
COc1ccc(CCNC(=O)CCNS(=O)(=O)c2cc(Br)cnc2N)cc1OC 11%
Cc1ccc(S(=O)(=O)N(C)c2ccc(OCC(=O)OCc3ccc(C#N)cc3)cc2)cc1 12.6%
CCCNC(=O)c1ccccc1NC(=O)CSCc1ccc(OC)cc1 12.7%
COc1ccc(NC(=O)Nc2cccc3cccnc23)cc1 12.4%
O=C(NCCc1c[nH]c2ccc(Cl)cc12)c1ccc([N+](=O)[O-])cc1 17.5%
O=C(Nc1ccccc1Cl)Nc1cccc2cccnc12 39.4%
Cc1ccc(SCc2c(C(=O)N/N=C/C3CC=CCC3)nnn2-c2nonc2N)cc1 (stereo not drawn) 85.4%
Cc1[nH]c2ccccc2c1C(=O)COC(=O)c1c(-c2ccccc2)noc1C 18.8%
O=C(N/N=C/c1ccc(Cl)c(Cl)c1)c1ccc2nc[nH]c2c1 27.4%
O=C(NC(=S)Nc1cccc2c(O)cccc12)c1cccc(Br)c1 23.1%
